# Pf Dd2 inh – blocks in vitro growth of P. falciparum Dd2 | P. falciparum Dd2 growth, SYBR Green, 72 h | Potency, µM (titrated, usually from 28.9 µM), inactives show top-dose activity, negative = inhibition, hits mostly inhibitors | hit rate 4.3% among 120,000 | AID 1347417; active = well fitted inhibition curve with a large enough effect;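 note: plate controls were DMSO vehicle for no effect and reference drug for full effect; nearly all actives have a fitted effect of over 65% in size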
#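 Readout: SYBR Green fluorescence, 485 nm excitation, 535 nm emission, after ~16 h lysis at 37C. Before that, Dd2-infected red cells (2.5% hematocrit) grew 72 h with compound, 29 uM top final concentration.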
# Numbers without * were called inactive; i = inactive; [ ] = dose if it differs, or a comment. Many of the other results were omitted from the sample, so hits are more common in it than they were. Potency is the fitted concentration of half-maximal effect.
SMILES,Pf Dd2 inh
Cc1csc(NC(=O)c2nc3c(o2)CCN(Cc2cccc(F)c2)CC3)n1,i
CC(C)CCNC(=O)Cn1c(-c2cccs2)cc2cc(F)ccc21,4.5µM*
CC(=O)N1CCN(C(=O)C[C@@H]2CCNC[C@@H]2Cc2cc(COc3ccccc3)on2)CC1,-26%
NC(=O)[C@@H]1CN(C(=O)c2ccccc2)C[C@H]1COc1ccccc1,-19%
CCOC(=O)C1CCCN(C(=O)C2CC(c3ccccc3)CN(C(=O)c3cccc(F)c3)C2)C1 (stereo not drawn),i
Cc1ccc(-c2noc([C@@](C)(N)Cc3ccccc3)n2)nn1,-8%
COc1ccc(/C=C/C(=O)Nc2nc3n(n2)C(c2ccc(F)cc2)C=C(c2ccccc2)N3)cc1 (stereo not drawn),8.9µM*
COc1cccc(OC)c1-c1cccc(C(=O)c2nccn2C)c1,-16%
O=C1CC(c2ccccc2)N(Cc2ccncc2)CCCN(C(=O)c2ccsc2)CCN1 (stereo not drawn),5.6µM*
Cc1ccc(C2=CC(c3c(F)cccc3Cl)n3ncnc3N2)cc1C (stereo not drawn),3%
COc1ccc(NC(=O)CSc2nnc(-c3nonc3NC(C)=O)n2-c2ccccc2)cc1,-15%
Cc1cccc(CCNC(=O)c2cc3c(=O)[nH]c4ccc(C)cc4c3s2)c1,-17%
O=C(Cc1c[nH]c2ncc(-c3ccccc3)cc12)NCc1cnccn1,i
COc1ccc(C2(C(=O)N3CCCCCC3c3nc(-c4cccnc4)no3)CC2)cc1 (stereo not drawn),-25%
N#Cc1cccc(CN2C[C@@H](CO)[C@H](NC(=O)c3ccccc3)C2)c1,-17%
CC(C)NC(=O)N1[C@@H]2CC[C@H]1CC(NC(=O)c1ccc(F)cc1)C2 (stereo partly drawn),-13%
O=C1[C@@H]2C[C@@H](CN2Cc2ccc3c(c2)OCO3)Oc2ccccc2N1CC1CC1,13µM*
CCCC(=O)N1CC2(CCCN2CC2CC2)Cc2ccccc21 (stereo not drawn),8.9µM*
CN(C)CCn1ccnc1C1CCN(S(=O)(=O)c2cnn(C)c2)CC1,1%
CC(=O)N1CCc2cc(S(=O)(=O)NC(Cc3ccccc3)C(=O)Nc3cc(C)ccc3C)ccc21 (stereo not drawn),23%
CCN(CC)c1ccc(-c2nc(-c3ccccc3C)no2)cc1[N+](=O)[O-],-13%
COc1ccc(CC(=O)N2C[C@@H](CO)[C@H](c3ccccn3)C2)cc1,1%
CCC(CC)C(=O)NC[C@@H]1C=C(C)[C@H](Cc2nc3ccc(C(=O)OC)cc3[nH]2)C[C@H]1C(C)C,-1%
Cc1ccc(C(=O)N2CCc3nc(-c4ccccc4)nc(-c4ccc(Cl)cc4)c3C2)cc1,10µM*
Cc1cc(C)cc(-c2ccc(C=O)cc2)c1,-11%[44.1 µM]
SMILES,Pf Dd2 inh
O=C(NC1CCC1)c1ccc2c(c1)C1(CCN(CC3CC3)C1)CN2Cc1ccccc1 (stereo not drawn),14µM*
O=C(NC1CC1)c1nc(-c2cccc(C(F)(F)F)c2)c2ccccn12,-19%
O=C(c1nc(-c2ccc(Cl)cc2Cl)c2ccccn12)N1CCCC1,-15%
CCOc1ccccc1NC(=O)Cn1cnc2sc(C)c(S(=O)(=O)N3CCC(C)CC3)c2c1=O,-1%
CN(C)c1cc(N2CCCC(NC(=O)c3ccccc3F)C2)ncn1 (stereo not drawn),i[5.79 µM]
CCn1cc(S(=O)(=O)N2CCOc3ccc(CCC(=O)NCC4CC4)cc3C2)cn1,-13%
CCCOc1cc(C)c2c(c1C)C[C@H](C(C)C(=O)NCc1ccc(OC)cc1)CC2 (stereo partly drawn),10µM*
COc1ccc(Br)c2c1-c1nc(NC(=O)c3ccccc3F)sc1C2,47%
CN(Cc1ccccc1)C(=O)CC1CCCN(c2cnn(C)c(=O)c2)C1 (stereo not drawn),i
C[S+](=O)([O-])c1ccc(-c2cc(C(=O)N3CCN(c4ncccn4)CC3)nn3cccc23)cc1,-24%
COc1ccc(C2C(C(=O)Nc3ccccc3)=C(C)Nc3nc(SCC(=O)c4ccc(C)cc4)nn32)cc1 (stereo not drawn),30%
CCOc1ccc(NC(=O)Cn2cc(C(=O)c3ccc(CC)cc3)c(=O)c3cc(OC)c(OC)cc32)cc1,-7%
CC1=C[C@@H](CO)[C@H](C(C)C)C[C@H]1CC(=O)N1CCN(CCO)CC1,i
N#Cc1cccc(C(=O)N2CCCC(c3nccn3Cc3ccccc3)C2)c1 (stereo not drawn),-14%
O=C(CCC[C@@H]1[C@H]2CCCN3CCC[C@@H](CN1Cc1cccnc1)[C@@H]23)N1CCN(C2CCCC2)CC1,-20%
CCc1nc2c(c(-c3ccc(OC)cc3)n1)CCN(Cc1ccsc1)CC2,-27%
CCn1c(=O)c2sccc2n2c(CCC(=O)Nc3cc(C)cc(C)c3)nnc12,31%
CCN1CCN(CCCNC(=O)c2cnn(-c3ccc(C)cc3)c2C2CCN(C(=O)OC(C)(C)C)CC2)CC1,-4%
COc1cccc(OCc2nc3ccccc3n2CCOc2ccccc2C)c1,-12%

# Bioassay records (PubChem BioAssay)
